According to the supplement of paper PMC10849652:
Targets with a hit are over-represented here; the source holds about 7,900 in all. About 0.6% of all pairs of compound and target were hits.

How the values were obtained:
Assay in all cases: log2 fold change, soluble protein after heating vs DMSO (PISA); higher = thermal stabilisation; K562 cells, 10 uM, 30 min; active = over 0.2 and 3.5 SD of the protein, either way, in both replicates (recomputed)
bafetinib = compound: Cc1ccc(NC(=O)c2ccc(CN3CC[C@H](N(C)C)C3)c(C(F)(F)F)c2)cc1Nc1nccc(-c2cncnc2)n1 [bafetinib]
How it was run: (§1)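 K562 cells at 2×10^6 cells/mL were given 10 μM compound for 30 min. Aliquots then went through 3 min of heating across 48°C-58°C, were pooled, and were extracted in PBS with 0.5% NP-40 at 4°C, and the supernatant after 21,000xg for 90 min was quantified by TMTpro 16plex LC-MS/MS with channel sums equalised. Thermal stability relative to control samples, from duplicates, is given as log2 fold change.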

[1] = compound: Cc1cccc(CC(=O)N2CCc3c2ccc(-c2cn(C)c4ncnc(N)c24)c3F)n1
How it was run: as §1

nilotinib = compound: Cc1cn(-c2cc(NC(=O)c3ccc(C)c(Nc4nccc(-c5cccnc5)n4)c3)cc(C(F)(F)F)c2)cn1 [nilotinib]
How it was run: as §1

[2] = compound: Cc1nc(Nc2n[nH]c3c2CN(C(=O)N[C@H](CN(C)C)c2ccccc2)C3(C)C)c2sccc2n1
How it was run: as §1

dasatinib = compound: Cc1nc(Nc2ncc(C(=O)Nc3c(C)cccc3Cl)s2)cc(N2CCN(CCO)CC2)n1 [dasatinib]
How it was run: as §1

[3] = compound: Cc1ncc(-c2ccnc(Nc3ccc(S(C)(=O)=O)cc3)n2)n1C(C)C
How it was run: as §1

[4] = compound: Cn1cc(-c2ccc3c(c2)CCN3C(=O)Cc2cccc(C(F)(F)F)c2)c2c(N)ncnc21
How it was run: as §1

[5] = compound: Cn1cc(-c2ccc3nnc(C(F)(F)c4ccc5ncccc5c4)n3n2)cn1
How it was run: as §1

tipifarnib = compound: Cn1cncc1[C@@](N)(c1ccc(Cl)cc1)c1ccc2c(c1)c(-c1cccc(Cl)c1)cc(=O)n2C [tipifarnib]
How it was run: as §1

mubritinib = compound: FC(F)(F)c1ccc(/C=C/c2nc(COc3ccc(CCCCn4ccnn4)cc3)co2)cc1 [mubritinib]
How it was run: as §1

Measured: log2 fold change

RNF14 (UniProt Q9UBS8)
inactive: bafetinib -0.033 | [1] 0.05 | nilotinib -0.002 | [2] -0.07 | dasatinib -0.136 | [3] -0.048 | [4] -0.017 | [5] 0.033 | tipifarnib -0.05 | mubritinib 0.017

RECQL (UniProt P46063)
inactive: bafetinib 0.005 | [1] -0.019 | nilotinib 0.025 | [2] 0.006 | dasatinib -0.043 | [3] -0.033 | [4] 0.055 | [5] -0.006 | tipifarnib -0.034 | mubritinib 0.017

RPP14 (UniProt O95059)
Chain of UniProt O95059 (O95059 whole entry, looked up): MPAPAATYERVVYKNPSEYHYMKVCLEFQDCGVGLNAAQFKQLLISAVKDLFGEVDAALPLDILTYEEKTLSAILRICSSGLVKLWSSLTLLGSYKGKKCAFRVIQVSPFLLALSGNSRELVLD
inactive: bafetinib 0.045 | [1] 0 | nilotinib -0.014 | [2] 0.019 | dasatinib 0.063 | [3] -0.013 | [4] -0.078 | [5] -0.054 | tipifarnib 0.003 | mubritinib -0.084

RAB9A (UniProt P51151)
Chain of UniProt P51151 (P51151 whole entry, looked up): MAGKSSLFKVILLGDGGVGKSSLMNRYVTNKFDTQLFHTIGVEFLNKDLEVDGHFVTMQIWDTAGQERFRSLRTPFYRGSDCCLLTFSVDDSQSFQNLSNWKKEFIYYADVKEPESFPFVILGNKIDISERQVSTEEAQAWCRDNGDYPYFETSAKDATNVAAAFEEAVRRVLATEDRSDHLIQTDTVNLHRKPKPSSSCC
inactive: bafetinib -0.073 | [1] -0.021 | nilotinib -0.01 | [2] 0.012 | dasatinib 0.002 | [3] 0.002 | [4] 0.104 | [5] 0.001 | tipifarnib 0.001 | mubritinib 0.002

SAFB2 (UniProt Q14151)
inactive: bafetinib 0.17 | [1] -0.018 | nilotinib -0.016 | [2] 0.117 | dasatinib 0.183 | [3] -0.054 | [4] -0.135 | [5] -0.058 | tipifarnib 0.085 | mubritinib -0.077

RBM27 (UniProt Q9P2N5)
Chain of UniProt Q9P2N5 (Q9P2N5 whole entry, looked up): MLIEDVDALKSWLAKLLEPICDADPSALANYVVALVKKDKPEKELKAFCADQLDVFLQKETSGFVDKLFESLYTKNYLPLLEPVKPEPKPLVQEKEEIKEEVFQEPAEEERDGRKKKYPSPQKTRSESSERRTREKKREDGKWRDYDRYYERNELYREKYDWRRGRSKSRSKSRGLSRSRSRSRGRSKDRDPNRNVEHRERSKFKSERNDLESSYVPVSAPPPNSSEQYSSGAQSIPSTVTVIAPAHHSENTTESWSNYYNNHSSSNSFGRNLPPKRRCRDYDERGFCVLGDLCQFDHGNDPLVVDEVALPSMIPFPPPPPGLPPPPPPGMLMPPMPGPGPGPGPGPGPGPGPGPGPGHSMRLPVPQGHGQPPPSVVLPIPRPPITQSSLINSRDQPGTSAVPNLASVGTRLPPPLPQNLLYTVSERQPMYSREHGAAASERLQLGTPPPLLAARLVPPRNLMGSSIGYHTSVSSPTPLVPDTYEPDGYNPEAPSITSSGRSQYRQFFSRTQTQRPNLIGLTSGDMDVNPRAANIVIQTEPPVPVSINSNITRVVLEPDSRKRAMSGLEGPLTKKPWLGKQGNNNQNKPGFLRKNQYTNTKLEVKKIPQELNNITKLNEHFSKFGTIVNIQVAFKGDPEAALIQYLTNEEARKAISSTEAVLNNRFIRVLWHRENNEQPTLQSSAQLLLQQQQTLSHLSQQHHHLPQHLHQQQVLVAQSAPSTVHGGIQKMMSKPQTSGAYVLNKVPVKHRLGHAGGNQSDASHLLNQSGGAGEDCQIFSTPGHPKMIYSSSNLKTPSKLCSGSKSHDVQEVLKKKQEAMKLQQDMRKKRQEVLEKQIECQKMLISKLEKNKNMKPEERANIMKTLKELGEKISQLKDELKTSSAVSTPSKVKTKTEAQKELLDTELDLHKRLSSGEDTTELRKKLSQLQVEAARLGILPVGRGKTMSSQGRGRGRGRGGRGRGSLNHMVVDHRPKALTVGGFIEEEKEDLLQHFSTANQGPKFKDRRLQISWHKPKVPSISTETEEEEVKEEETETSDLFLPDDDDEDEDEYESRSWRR
inactive: bafetinib 0.007 | [1] 0.078 | nilotinib 0.019 | dasatinib -0.07 | [3] -0.07 | [4] 0.053 | [5] 0.041 | tipifarnib -0.005 | mubritinib 0.023
active: [2] -0.91

ROMO1 (UniProt P60602)
Chain of UniProt P60602 (P60602 whole entry, looked up): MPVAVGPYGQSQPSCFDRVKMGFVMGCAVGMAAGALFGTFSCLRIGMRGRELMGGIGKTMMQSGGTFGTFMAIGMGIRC
inactive: bafetinib 0.056 | [1] -0.022 | nilotinib -0.001 | [2] 0.027 | dasatinib -0.03 | [3] -0.039 | [4] 0.066 | [5] 0.063 | tipifarnib 0.062 | mubritinib 0.01

RTN4IP1 (UniProt Q8WWV3)
Chain of UniProt Q8WWV3 (Q8WWV3 whole entry, looked up): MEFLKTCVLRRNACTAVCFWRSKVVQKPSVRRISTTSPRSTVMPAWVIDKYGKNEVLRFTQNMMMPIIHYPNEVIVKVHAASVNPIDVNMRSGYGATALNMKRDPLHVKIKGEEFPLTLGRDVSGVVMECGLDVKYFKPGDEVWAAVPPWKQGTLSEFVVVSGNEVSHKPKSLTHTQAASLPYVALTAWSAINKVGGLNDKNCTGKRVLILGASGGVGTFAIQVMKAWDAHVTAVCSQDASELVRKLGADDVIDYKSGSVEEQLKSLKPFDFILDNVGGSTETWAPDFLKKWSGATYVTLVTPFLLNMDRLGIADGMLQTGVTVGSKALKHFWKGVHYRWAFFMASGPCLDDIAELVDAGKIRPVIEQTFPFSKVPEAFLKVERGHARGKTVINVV
inactive: bafetinib -0.178 | [1] -0.07 | nilotinib 0.171 | [2] -0.194 | dasatinib 0.189 | [3] -0.008 | [4] 0.121 | [5] 0.168 | tipifarnib 0.041 | mubritinib 0.122

SDCBP (UniProt O00560)
inactive: bafetinib -0.229 | [1] 0.038 | nilotinib 0.015 | [2] -0.021 | dasatinib -0.12 | [3] 0 | [4] -0.076 | [5] -0.058 | tipifarnib 0.018 | mubritinib 0.025

SHCBP1 (UniProt Q8NEM2)
Chain of UniProt Q8NEM2 (Q8NEM2 whole entry, looked up): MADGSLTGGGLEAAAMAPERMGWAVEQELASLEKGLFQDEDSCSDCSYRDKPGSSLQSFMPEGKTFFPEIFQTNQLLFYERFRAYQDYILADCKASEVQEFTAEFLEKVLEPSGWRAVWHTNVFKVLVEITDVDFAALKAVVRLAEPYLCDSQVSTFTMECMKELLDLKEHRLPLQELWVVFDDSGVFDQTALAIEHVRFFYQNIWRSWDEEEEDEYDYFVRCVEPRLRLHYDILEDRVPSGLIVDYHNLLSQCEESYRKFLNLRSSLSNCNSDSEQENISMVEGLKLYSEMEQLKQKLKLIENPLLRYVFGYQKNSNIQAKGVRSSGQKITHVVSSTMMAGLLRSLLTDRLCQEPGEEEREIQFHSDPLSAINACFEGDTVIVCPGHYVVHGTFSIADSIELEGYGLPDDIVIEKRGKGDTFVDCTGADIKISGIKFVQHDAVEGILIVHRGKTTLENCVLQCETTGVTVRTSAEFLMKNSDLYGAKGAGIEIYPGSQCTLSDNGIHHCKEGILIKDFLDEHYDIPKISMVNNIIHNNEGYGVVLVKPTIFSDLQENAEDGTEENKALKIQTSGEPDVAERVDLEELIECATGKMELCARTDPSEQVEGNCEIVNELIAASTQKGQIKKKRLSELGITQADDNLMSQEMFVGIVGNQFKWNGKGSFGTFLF
active: [2] -0.459
inactive: bafetinib -0.017 | [1] 0.041 | nilotinib -0.207 | dasatinib -0.091 | [3] 0.003 | [4] 0.223 | [5] 0.004 | tipifarnib 0.299 | mubritinib 0.1

RHEB (UniProt Q15382)
inactive: bafetinib 0.01 | [1] 0.004 | nilotinib -0.027 | [2] 0.001 | dasatinib 0.004 | [3] 0.04 | [4] 0.035 | [5] 0.001 | tipifarnib -0.042 | mubritinib 0.004

RCN3 (UniProt Q96D15)
inactive: bafetinib -0.015 | nilotinib 0.015 | [2] -0.011 | dasatinib 0.045 | [3] 0.011 | [4] 0.162 | [5] 0.057 | tipifarnib -0.038 | mubritinib -0.056
active: [1] -0.318

SEC16A isoform 5 (UniProt O15027)
inactive: bafetinib 0.023 | [1] 0.096 | nilotinib 0.017 | [2] -0.048 | dasatinib -0.169 | [3] 0.021 | [4] -0.006 | [5] -0.051 | tipifarnib 0.012 | mubritinib -0.081

RPA3 (UniProt P35244)
Chain of UniProt P35244 (P35244 whole entry, looked up): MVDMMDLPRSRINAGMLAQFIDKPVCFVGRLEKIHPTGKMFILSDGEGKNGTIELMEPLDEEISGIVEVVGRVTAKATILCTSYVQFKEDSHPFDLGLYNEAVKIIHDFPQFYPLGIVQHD
inactive: bafetinib 0.023 | [1] 0.086 | nilotinib -0.034 | [2] -0.047 | dasatinib 0.016 | [3] 0.022 | [4] 0.105 | [5] -0.002 | tipifarnib 0.014 | mubritinib 0.024

RAP2C (UniProt Q9Y3L5)
inactive: bafetinib 0.115 | [1] 0.157 | nilotinib 0.181 | [2] 0.069 | dasatinib 0.018 | [3] 0.019 | [4] 0.047 | [5] -0.032 | tipifarnib 0.086 | mubritinib 0.041

RFC3 (UniProt P40938)
inactive: bafetinib -0.035 | [1] 0.049 | nilotinib -0.016 | [2] -0.017 | dasatinib -0.032 | [3] -0.011 | [4] 0.053 | [5] -0.01 | tipifarnib -0.051 | mubritinib 0.045

RIPK1 (UniProt Q13546)
active: [1] 1.12 | [3] 1.18 | [4] 1.49
inactive: bafetinib 0.209 | nilotinib -0.007 | [2] -0.196 | dasatinib 0.197 | [5] -0.052 | tipifarnib -0.121 | mubritinib -0.089

SKP1 (UniProt P63208)
active: [1] 0.289
inactive: bafetinib -0.003 | nilotinib 0.024 | [2] -0.011 | dasatinib 0.007 | [3] 0.012 | [4] 0.047 | [5] -0.017 | tipifarnib -0.06 | mubritinib -0.001

RPS15 (UniProt P62841)
inactive: bafetinib 0.087 | [1] -0.09 | nilotinib 0.033 | [2] 0.221 | dasatinib 0.133 | [3] -0.106 | [4] -0.194 | [5] -0.027 | tipifarnib 0.082 | mubritinib -0.044

RALA (UniProt P11233)
Chain of UniProt P11233 (P11233 whole entry, looked up): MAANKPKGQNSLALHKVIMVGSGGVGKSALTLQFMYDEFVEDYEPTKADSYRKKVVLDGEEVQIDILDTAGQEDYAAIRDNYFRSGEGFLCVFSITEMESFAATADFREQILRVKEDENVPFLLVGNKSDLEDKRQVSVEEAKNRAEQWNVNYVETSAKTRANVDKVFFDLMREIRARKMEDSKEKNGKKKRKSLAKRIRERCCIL
inactive: bafetinib -0.026 | [1] 0.178 | nilotinib 0.064 | [2] -0.012 | dasatinib 0.027 | [3] -0.026 | [4] 0.014 | [5] 0.043 | tipifarnib -0.06 | mubritinib 0.015

SESN2 (UniProt P58004)
Chain of UniProt P58004 (P58004 whole entry, looked up): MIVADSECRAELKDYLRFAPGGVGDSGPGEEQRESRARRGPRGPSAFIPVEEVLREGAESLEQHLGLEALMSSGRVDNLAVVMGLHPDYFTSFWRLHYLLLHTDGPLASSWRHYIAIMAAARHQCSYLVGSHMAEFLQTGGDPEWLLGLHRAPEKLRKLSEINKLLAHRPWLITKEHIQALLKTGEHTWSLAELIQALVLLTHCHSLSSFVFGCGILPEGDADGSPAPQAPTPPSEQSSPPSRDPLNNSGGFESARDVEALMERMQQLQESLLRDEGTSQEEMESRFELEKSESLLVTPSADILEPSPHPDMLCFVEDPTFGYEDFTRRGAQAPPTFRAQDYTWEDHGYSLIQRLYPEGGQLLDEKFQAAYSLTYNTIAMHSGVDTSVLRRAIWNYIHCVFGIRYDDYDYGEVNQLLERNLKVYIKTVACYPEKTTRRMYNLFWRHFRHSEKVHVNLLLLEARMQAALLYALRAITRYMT
inactive: bafetinib -0.09 | [1] 0.136 | nilotinib -0.02 | [2] -0.207 | dasatinib -0.034 | [3] -0.063 | [4] 0.069 | [5] -0.069 | tipifarnib -0.213 | mubritinib 0.042

RPL38 (UniProt P63173)
inactive: bafetinib 0.089 | [1] 0.01 | nilotinib 0.026 | [2] 0.155 | dasatinib 0.057 | [3] -0.003 | [4] -0.023 | [5] -0.022 | tipifarnib -0.021 | mubritinib 0.006

RUFY1 (UniProt Q96T51)
Chain of UniProt Q96T51 (Q96T51 whole entry, looked up): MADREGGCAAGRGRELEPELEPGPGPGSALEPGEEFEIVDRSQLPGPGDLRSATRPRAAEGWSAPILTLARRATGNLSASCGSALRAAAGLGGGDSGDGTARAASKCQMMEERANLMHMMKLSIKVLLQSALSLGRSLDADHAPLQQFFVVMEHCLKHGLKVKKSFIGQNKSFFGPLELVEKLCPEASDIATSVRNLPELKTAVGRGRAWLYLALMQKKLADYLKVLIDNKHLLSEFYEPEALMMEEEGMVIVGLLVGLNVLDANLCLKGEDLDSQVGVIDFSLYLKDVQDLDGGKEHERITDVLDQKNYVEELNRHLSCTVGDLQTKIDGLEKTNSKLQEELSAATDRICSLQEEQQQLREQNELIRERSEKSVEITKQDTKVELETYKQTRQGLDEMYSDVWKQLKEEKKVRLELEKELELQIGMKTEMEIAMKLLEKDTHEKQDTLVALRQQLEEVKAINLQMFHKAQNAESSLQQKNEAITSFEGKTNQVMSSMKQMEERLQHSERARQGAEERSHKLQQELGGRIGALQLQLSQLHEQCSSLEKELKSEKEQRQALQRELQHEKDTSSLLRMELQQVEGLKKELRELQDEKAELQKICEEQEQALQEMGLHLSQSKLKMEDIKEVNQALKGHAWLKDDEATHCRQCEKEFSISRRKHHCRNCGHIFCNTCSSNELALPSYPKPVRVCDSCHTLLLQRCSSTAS
inactive: bafetinib -0.052 | [1] 0.077 | nilotinib -0.066 | [2] -0.086 | dasatinib -0.11 | [3] 0.067 | [4] -0.061 | [5] 0.05 | tipifarnib -0.062 | mubritinib -0.001

SIRT2 (UniProt Q8IXJ6)
Chain of UniProt Q8IXJ6 (Q8IXJ6 whole entry, looked up): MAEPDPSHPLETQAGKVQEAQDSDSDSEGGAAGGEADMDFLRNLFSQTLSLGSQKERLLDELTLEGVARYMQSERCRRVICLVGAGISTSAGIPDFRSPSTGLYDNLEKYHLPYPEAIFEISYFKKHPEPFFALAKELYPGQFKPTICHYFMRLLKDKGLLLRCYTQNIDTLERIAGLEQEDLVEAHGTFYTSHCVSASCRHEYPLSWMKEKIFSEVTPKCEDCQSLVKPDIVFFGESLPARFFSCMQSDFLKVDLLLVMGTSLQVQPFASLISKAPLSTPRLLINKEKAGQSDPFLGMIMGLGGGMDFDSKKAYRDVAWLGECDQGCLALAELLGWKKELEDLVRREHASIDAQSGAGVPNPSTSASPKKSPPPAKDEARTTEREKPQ
inactive: bafetinib -0.041 | [1] -0.003 | nilotinib 0.061 | [2] -0.006 | dasatinib -0.032 | [3] -0.051 | [4] 0.104 | [5] -0.002 | tipifarnib 0.027 | mubritinib 0.067

RBM39 (UniProt Q14498)
active: [2] -1.03
inactive: bafetinib 0.046 | [1] 0.082 | nilotinib -0.027 | dasatinib -0.1 | [3] 0.055 | [4] -0.041 | [5] -0.012 | tipifarnib -0.03 | mubritinib -0.043

SLC18B1 (UniProt Q6NT16)
inactive: bafetinib -0.071 | [1] 0 | nilotinib -0.024 | [2] 0.04 | dasatinib 0.063 | [3] -0.016 | [4] 0.034 | [5] 0.198 | tipifarnib -0.029 | mubritinib -0.018

SAAL1 (UniProt Q96ER3)
Chain of UniProt Q96ER3 (Q96ER3 whole entry, looked up): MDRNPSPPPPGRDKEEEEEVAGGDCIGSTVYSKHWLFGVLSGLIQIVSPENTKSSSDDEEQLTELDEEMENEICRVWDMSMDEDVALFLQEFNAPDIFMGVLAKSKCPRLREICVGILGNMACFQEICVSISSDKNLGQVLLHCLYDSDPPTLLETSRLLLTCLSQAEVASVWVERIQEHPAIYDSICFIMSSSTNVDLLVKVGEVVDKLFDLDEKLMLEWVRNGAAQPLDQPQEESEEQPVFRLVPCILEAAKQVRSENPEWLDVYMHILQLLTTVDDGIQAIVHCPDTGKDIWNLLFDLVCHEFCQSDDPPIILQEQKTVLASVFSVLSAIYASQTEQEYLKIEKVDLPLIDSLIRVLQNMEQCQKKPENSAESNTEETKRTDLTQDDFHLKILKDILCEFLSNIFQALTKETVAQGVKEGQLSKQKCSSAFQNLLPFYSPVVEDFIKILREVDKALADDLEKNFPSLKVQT
inactive: bafetinib -0.102 | [1] 0.047 | nilotinib -0.042 | [2] 0.161 | dasatinib -0.101 | [3] 0.246 | [4] -0.06 | [5] 0 | tipifarnib -0.053 | mubritinib 0.109

RNPS1 (UniProt Q15287)
active: [2] -0.62
inactive: bafetinib -0.073 | [1] -0.032 | nilotinib -0.035 | dasatinib -0.007 | [3] -0.12 | [4] -0.037 | [5] 0.011 | tipifarnib -0.084 | mubritinib 0.003

RCOR3 isoform 3 (UniProt Q9P2K3)
inactive: bafetinib 0.023 | [1] 0.039 | nilotinib -0.019 | [2] 0.001 | dasatinib -0.09 | [3] -0.022 | [4] -0.056 | [5] 0.006 | tipifarnib -0.119 | mubritinib 0.09

RPS6KA1 isoform 2 (UniProt Q15418)
inactive: bafetinib -0.051 | [1] 0.081 | nilotinib -0.002 | dasatinib -0.281 | [3] -0.044 | [4] -0.019 | [5] 0 | tipifarnib -0.056 | mubritinib 0.041
active: [2] -0.569
